Results reported in PubChem BioAssay (NCATS).
Results filed as inconclusive are left out. A call without a number means that no potency is given here. Activity calls are given as the source filed them. Calls come from the whole dose curve; as a rule, active = well fitted inhibition curve with a large enough effect; inconclusive = small, poorly fitted or top-dose-only effect; inactive = flat fitted curve, though single readings scatter.

Columns and labels:
Test in all cases: qHTS profiling for inhibitors of Plasmodium falciparum proliferation (AID 504749); note: nearly all actives have a fitted effect of over 60% in size
Conditions in all cases: P. falciparum in erythrocytes, SYBR Green DNA, 72 h; series mostly up to 28.7 µM
[1] = system: AS120
In short: (§1)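 Each compound contacts P. falciparum-infected red blood cells for 72 h at 37 C; lysis buffer (Tris, EDTA, saponin, Triton X, SYBR Green I) is added and fluorescence measured next morning; values normalized to controls.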

[2] = system: ATS189
In short: as §1

[3] = system: ATS95
In short: as §1

[4] = system: C2A
In short: as §1

[5] = system: CP185
In short: as §1

[6] = system: CP191
In short: as §1

[7] = system: CP192
In short: as §1

[8] = system: CP194
In short: as §1

[9] = system: CP201
In short: as §1

[10] = system: CP211
In short: as §1

[11] = system: CP215
In short: as §1

[12] = system: CP217
In short: as §1

[13] = system: CP237
In short: as §1

[14] = system: CP238
In short: as §1

[15] = system: CP247
In short: as §1

[16] = system: CP250
In short: as §1

[17] = system: CP252
In short: as §1

[18] = system: CP256
In short: as §1

[19] = system: CP260
In short: as §1

[20] = system: CP203
In short: as §1
Potency is the fitted concentration of half-maximal effect.

Structure (SMILES) | Potency [1] | Potency [2] | Potency [3] | Potency [4] | Potency [5] | outcome [6] | outcome [7] | outcome [8] | outcome [9] | outcome [10] | Potency [11] | outcome [12] | Potency [13] | Potency [14] | Potency [15] | Potency [16] | outcome [17] | outcome [18] | Potency [19] | Potency [20]
NCC1CCC(C(=O)Oc2ccc(CCC(=O)O)cc2)CC1 (configuration not stated) | inactive | inactive | inactive | inactive | inactive | inactive | inactive | inactive | inactive | inactive | inactive | inactive | inactive | inactive | inactive | inactive | inactive | inactive | inactive | –
COc1ccc(C(=O)NCc2ccc(OCCN(C)C)cc2)cc1OC | inactive | inactive | inactive | inactive | inactive | inactive | inactive | inactive | inactive | inactive | inactive | inactive | inactive | inactive | inactive | inactive | inactive | inactive | inactive | –
O=C(O)c1ccccc1C(=O)Nc1ccc(S(=O)(=O)Nc2nccs2)cc1 | inactive | inactive | inactive | inactive | inactive | inactive | inactive | inactive | inactive | inactive | inactive | inactive | inactive | inactive | inactive | inactive | inactive | inactive | – | –
O=C1c2cccc(O)c2C(=O)c2c(O)cccc21 | inactive | inactive | inactive | inactive | inactive | inactive | inactive | inactive | inactive | inactive | inactive | inactive | inactive | inactive | inactive | inactive | inactive | inactive | inactive | –
COc1nccnc1NS(=O)(=O)c1ccc(N)cc1 | inactive | inactive | inactive | inactive | inactive | inactive | inactive | inactive | inactive | inactive | – | inactive | inactive | inactive | inactive | inactive | inactive | inactive | inactive | inactive
CC(C)=CCC/C(C)=C/CO | inactive | inactive | inactive | inactive | inactive | inactive | inactive | inactive | inactive | inactive | inactive | inactive | inactive | inactive | inactive | inactive | inactive | inactive | inactive | –
Cc1ccc(S(=O)(=O)NC(=O)NC2CCCCCCC2)cc1 | inactive | inactive | inactive | inactive | inactive | inactive | inactive | inactive | inactive | inactive | inactive | inactive | inactive | inactive | inactive | inactive | inactive | inactive | inactive | –
CC(=O)Nc1cccc(O)c1 | inactive | inactive | inactive | inactive | inactive | inactive | inactive | inactive | inactive | inactive | inactive | inactive | inactive | inactive | inactive | inactive | inactive | inactive | inactive | –
CCCCOC(=O)c1ccc(N)cc1 | inactive | inactive | inactive | inactive | inactive | inactive | inactive | inactive | inactive | inactive | inactive | inactive | inactive | inactive | inactive | inactive | inactive | inactive | inactive | –
CCCCCCCC(=O)OCC(O)CO (configuration not stated) | inactive | inactive | inactive | inactive | inactive | inactive | inactive | inactive | inactive | inactive | inactive | inactive | inactive | inactive | inactive | inactive | inactive | inactive | inactive | –
Cc1c(NC(=O)c2cccnc2)c(=O)n(-c2ccccc2)n1C | inactive | inactive | inactive | inactive | inactive | inactive | inactive | inactive | inactive | inactive | – | inactive | inactive | inactive | inactive | inactive | inactive | inactive | inactive | inactive
CCN(CC)C(=O)c1cccc(C)c1 | inactive | inactive | inactive | inactive | inactive | inactive | inactive | inactive | inactive | inactive | inactive | inactive | inactive | inactive | inactive | inactive | inactive | inactive | – | –
Nc1ccncc1N | inactive | inactive | inactive | inactive | inactive | inactive | inactive | inactive | inactive | inactive | inactive | inactive | inactive | inactive | inactive | inactive | inactive | inactive | inactive | –
CC(C(=O)O)c1ccc2c(c1)Cc1cccnc1O2 (configuration not stated) | inactive | inactive | inactive | inactive | inactive | inactive | inactive | inactive | inactive | inactive | inactive | inactive | inactive | inactive | inactive | inactive | inactive | inactive | inactive | –
COc1ccc(NS(=O)(=O)c2ccc(N)cc2)nn1 | inactive | inactive | inactive | inactive | inactive | inactive | inactive | inactive | inactive | inactive | inactive | inactive | inactive | inactive | inactive | inactive | inactive | inactive | inactive | –
CCOc1cc(NC(C)=O)ccc1C(=O)OC | inactive | inactive | inactive | inactive | inactive | inactive | inactive | inactive | inactive | inactive | inactive | inactive | inactive | inactive | inactive | inactive | inactive | inactive | inactive | –
O=C(O)CNC(=O)c1ccccc1I | inactive | inactive | inactive | inactive | inactive | inactive | inactive | inactive | inactive | inactive | inactive | inactive | inactive | inactive | inactive | inactive | inactive | inactive | inactive | –
NC(=O)CCCCC1CCSS1 (configuration not stated) | – | – | inactive | inactive | inactive | inactive | inactive | inactive | inactive | inactive | – | inactive | – | inactive | inactive | inactive | inactive | inactive | – | inactive
COC(=O)c1ccccc1C(=O)c1ccc(OCCN2CCCCC2)cc1 | inactive | inactive | inactive | inactive | inactive | inactive | inactive | inactive | inactive | inactive | inactive | inactive | – | inactive | inactive | inactive | inactive | inactive | inactive | –
NC(=O)c1ccc([N+](=O)[O-])cc1Cl | inactive | – | inactive | inactive | inactive | – | inactive | inactive | inactive | inactive | inactive | inactive | inactive | inactive | inactive | inactive | inactive | inactive | – | inactive
O=C1c2ccccc2C(=O)C1c1ccc(Br)cc1 | inactive | inactive | – | inactive | inactive | – | inactive | inactive | inactive | inactive | – | – | inactive | inactive | inactive | inactive | inactive | – | – | –
NCc1ccc(S(N)(=O)=O)cc1 | inactive | – | inactive | inactive | inactive | inactive | inactive | inactive | inactive | inactive | inactive | inactive | inactive | inactive | inactive | inactive | inactive | inactive | – | inactive
Cc1cc(-n2nc3ccc(Cl)cc3n2)c(O)c(C(C)(C)C)c1 | – | – | – | – | – | – | inactive | inactive | inactive | inactive | inactive | – | inactive | – | – | – | – | – | inactive | inactive
CC(=O)OCC(COC(C)=O)OC(C)=O | inactive | inactive | inactive | inactive | inactive | inactive | – | inactive | inactive | inactive | inactive | inactive | inactive | inactive | inactive | inactive | inactive | inactive | inactive | inactive
CCCCCC(C)N (configuration not stated) | – | – | inactive | inactive | inactive | – | inactive | inactive | inactive | inactive | inactive | – | – | inactive | inactive | inactive | – | inactive | 10 µM (active) | inactive
NC(N)=NS(=O)(=O)c1ccc(N)cc1 | inactive | inactive | – | inactive | inactive | inactive | inactive | inactive | inactive | inactive | inactive | inactive | inactive | inactive | inactive | inactive | inactive | inactive | inactive | inactive
CC(=O)N(CC(O)CO)c1c(I)c(C(=O)NCC(O)CO)c(I)c(C(=O)NCC(O)CO)c1I (configuration not stated) | inactive | – | inactive | inactive | inactive | – | inactive | inactive | inactive | inactive | inactive | inactive | inactive | inactive | inactive | inactive | inactive | inactive | – | inactive
Cc1cc(O)cc(C)c1Cl | inactive | – | – | inactive | inactive | – | inactive | inactive | inactive | inactive | inactive | inactive | inactive | inactive | inactive | inactive | inactive | inactive | – | inactive
Cc1cc(OI)c(C(C)C)cc1-c1cc(C(C)C)c(OI)cc1C | – | – | – | – | inactive | – | – | inactive | inactive | inactive | – | – | inactive | – | – | inactive | – | inactive | – | –
Cc1[nH]c(C)c(Cl)c(=O)c1Cl | inactive | inactive | inactive | inactive | inactive | – | inactive | inactive | – | – | inactive | inactive | 8.91 µM (active) | inactive | inactive | – | inactive | – | 8.91 µM (active) | inactive
